# Where “and” joins values, the source holds several entries; their conditions need not be identical. Equal entries are not always repeated. Unmarked numbers belong to inactive results. Records with an inconclusive call do not appear. Entries that show only a call come without a potency. Calls of active or inactive are those of the source. Unless noted, the call rests on the fitted dose curve; in most records, active means well fitted curve in the direction sought with a large enough effect in the repeat runs; inconclusive means weak or mixed curves; inactive means no such curve, though single readings can be large; an effect the other way counts as inactive or inconclusive.
# Assays:
# [1] = qHTS assay to identify small molecule antagonists of the estrogen related receptor (ERR) signaling pathway - cell viability counter screen (AID 1224818);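 further: viability measured after 17.5 h of compound exposure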
# Method in brief: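 Quantitative high-throughput viability counter screen in ERR cells. Compounds (DMSO) incubated 17.5 h at 37 C; read-out was CellTiter-Fluor fluorescence.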
# [2] = qHTS assay to identify small molecule agonists of the estrogen related receptor (ERR) signaling pathway (AID 1224820); further: potency means the concentration at half of the fitted maximal effect
# Method in brief: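 Luminescence readout (One-Glo, 30 min RT) from NTP-supplied ERR cell line exposed to compounds for 18 h at 37 C. Cells seeded 2,000 per well and pre-incubated 6 h before pin-tool compound transfer.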
# [3] = tested on: estrogen-related receptor alpha (ERRalpha) with PGC-1alpha coactivator, human; experiment: qHTS assay to identify small molecule antagonists of the estrogen related receptor signaling pathway with the pleiotropic PPARgamma coactivator (PGC) (AID 1224821; calls by dose curve;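 further: lower luminescence signal means antagonism of PGC/ERR signalling; nearly all actives have a fitted effect of over 50% in size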)
# Method in brief: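 PGC/ERR reporter cells; 6 h pre-incubation 37 C/5% CO2; pin-tool compound in DMSO, 18 h 37 C; One-Glo added, 30 min RT; luminescence read. qHTS antagonist mode.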
# [4] = qHTS assay to identify small molecule antagonists of the estrogen related receptor signaling pathway with the pleiotropic PPARgamma coactivator (PGC) cell viability counter screen (AID 1224822; further: potency means the concentration at half of the fitted maximal effect)
# Method in brief: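 Cytotoxicity in the PGC/ERR cell line is assessed with CellTiter-Fluor, read as fluorescence intensity 30 min after reagent addition, following 17.5 h compound treatment at 37 C.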
# [5] = qHTS assay to identify small molecule agonists of the estrogen related receptor signaling pathway with the pleiotropic PPARgamma coactivator (PGC) (AID 1224823); further: potency means the concentration at half of the fitted maximal effect
# Method in brief: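 Luminescence readout (One-Glo, 30 min RT) from PGC/ERR cell line treated 18 h at 37 C with pin-tool-delivered DMSO compound solutions; cells plated 6 h before dosing. Quantitative HTS format.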
# [6] = qHTS assay to identify small molecule antagonists of the estrogen related receptor (ERR) signaling pathway (AID 1224819; further: nearly all actives have a fitted effect of over 50% in size; further: potency means the concentration at half of the fitted maximal effect)
# Method in brief: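 ERR reporter cell line (NTP) plated at 2,000 cells/well, settled 6 h at 37C/5% CO2, then exposed to LOPAC compounds for 18 h at 37C. One-Glo luciferase luminescence read after 30 min at room temperature.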
# [7] = qHTS assay to identify small molecule antagonists of the estrogen related receptor (ERR) signaling pathway from Tox21 library - cell viability counter screen (AID 1224834); further: nearly all actives have a fitted effect of over 30% in size
# Method in brief: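 Compounds in DMSO were pinned onto ERR cells that had been incubated for 6 h, and the plates were held at 37 C for 17.5 h. CellTiter-Fluor reagent was then added and fluorescence was measured after 30 min.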
# [8] = qHTS assay to identify small molecule antagonists of the estrogen related receptor signaling pathway with the pleiotropic PPARgamma coactivator (PGC) from Tox21 10K library - cell viability counter screen (AID 1224840; active means well fitted cell-killing curve with a large enough effect in the repeat runs, not every such curve was filed as active; further: nearly all actives have a fitted effect of over 40% in size)
# Method in brief: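 Cell viability is measured by CellTiter-Fluor fluorescence in PGC/ERR cells that receive compounds after a 6-hour attachment period and are then incubated 17.5 hours at 37 C.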
# [9] = qHTS assay to identify small molecule antagonists of the estrogen related receptor signaling pathway with the pleiotropic PPARgamma coactivator (PGC) from Tox21 10K library (AID 1224841; call rule not given here; further: actives are mostly falling curves and most rising ones were filed inactive; nearly all actives have a fitted effect of over 50% in size)
# Method in brief: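 Cells stably carrying the PGC/ERR reporter, seeded at 2,000 per well, received pin-transferred compounds 6 h post-plating. Exposure lasted 18 h at 37 C. Signal: One-Glo luminescence.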
# [10] = qHTS assay to identify small molecule agonists of the estrogen related receptor signaling pathway with the pleiotropic PPARgamma coactivator (PGC) from Tox21 10K library (AID 1224842); further: nearly all actives have a fitted effect of over 15% in size
# Method in brief: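 PGC/ERR reporter cell line, 2,000 cells per well, incubated 6 h at 37 C before 23 nL compound in DMSO was added. After 18 h at 37 C, One-Glo luminescence read following 30 min at room temperature.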
# [11] = qHTS assay to identify small molecule antagonists of the estrogen related receptor (ERR) signaling pathway from Tox21 library (AID 1224848); further: nearly all actives have a fitted effect of over 50% in size
# Method in brief: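 Compounds dissolved in DMSO are pin-transferred onto ERR reporter cells (2,000 per well) that have settled for 6 h at 37 C. Plates then incubate 18 h at 37 C before ONE-Glo luciferase reagent and a luminescence read 30 min later.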
# [12] = qHTS assay to identify small molecule agonists of the estrogen related receptor (ERR) signaling pathway from Tox21 library (AID 1224849; calls by dose curve; further: nearly all actives have a fitted effect of over 15% in size); details: ERR reporter cell line, ONE-Glo luciferase, 18 h
# Method in brief: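 Quantitative HTS in agonist format: NTP ERR cell line, compounds transferred in DMSO after 6 h plating, 18 h incubation at 37 C, ONE-Glo luminescence endpoint.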
# [13] = target: Acetylcholinesterase (Homo sapiens) (UniProt P22303); experiment: Acetylcholinesterase (AChE) small molecule antagonists: colormetric cell-based qHTS assay (AID 1347395; calls by dose curve; further: nearly all actives have a fitted effect of over 30% in size)
# Method in brief: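 Colorimetric read-out: DTNB detects thiocholine released when cellular AChE in SH-SY5Y cells hydrolyses acetylthiocholine. Cells attached overnight, received compound for 30 min at 37 C, then substrate mix for 90 min at 37 C.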
# [14] = target: Acetylcholinesterase (Homo sapiens) (UniProt P22303); experiment: Acetylcholinesterase (AChE) small molecule antagonists: enzyme-based qHTS assay (AID 1347397; calls by dose curve; further: nearly all actives have a fitted effect of over 55% in size); details: Potency: AChE enzyme activity inhibition; outcome: AChE enzyme activity inhibition
# Method in brief: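 Colorimetric DTNB read-out of thiocholine released from acetylthiocholine by recombinant human AChE (50 mU/mL as dispensed). Compounds were preincubated 30 min at RT before substrate/DTNB addition, with a 10 min RT reaction.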
# [15] = target: Acetylcholinesterase (Homo sapiens) (UniProt P22303); experiment: Acetylcholinesterase (AChE) small molecule antagonists: fluorescence cell-based qHTS assay (AID 1347398; calls by dose curve; further: nearly all actives have a fitted effect of over 50% in size); details: Potency: AChE activity; outcome: AChE activity
# Method in brief: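 SH-SY5Y, 2,000 cells/well, attached overnight; cmpd 30 min 37 C; acetylthiocholine/Thiolite Green cocktail 40 min RT; fluorescence Ex/Em 490/520 nm.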
# Chain of Acetylcholinesterase (Homo sapiens) (P22303 whole entry, looked up): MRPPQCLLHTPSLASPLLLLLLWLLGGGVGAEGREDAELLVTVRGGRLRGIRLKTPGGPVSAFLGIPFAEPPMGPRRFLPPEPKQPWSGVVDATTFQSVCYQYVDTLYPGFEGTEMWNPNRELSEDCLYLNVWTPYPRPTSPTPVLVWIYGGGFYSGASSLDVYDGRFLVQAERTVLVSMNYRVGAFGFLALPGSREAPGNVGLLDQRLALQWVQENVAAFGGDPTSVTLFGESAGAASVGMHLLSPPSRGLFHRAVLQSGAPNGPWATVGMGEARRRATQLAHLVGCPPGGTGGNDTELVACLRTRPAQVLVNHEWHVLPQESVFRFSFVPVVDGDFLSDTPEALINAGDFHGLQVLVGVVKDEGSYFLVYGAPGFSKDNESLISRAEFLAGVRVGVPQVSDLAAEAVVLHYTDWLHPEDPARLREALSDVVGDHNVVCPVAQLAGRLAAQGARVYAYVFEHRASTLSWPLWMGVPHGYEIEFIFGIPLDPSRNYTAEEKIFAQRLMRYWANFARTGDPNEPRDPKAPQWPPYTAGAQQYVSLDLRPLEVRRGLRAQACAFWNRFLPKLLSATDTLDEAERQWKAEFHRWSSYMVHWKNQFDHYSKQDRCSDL
smiles,measurement,setting,value
NC(=O)COc1c(F)cc(SCCNS(=O)(=O)c2ccccc2)cc1F,Potency,[1],inactive
same,Potency,[2],inactive
same,Potency,[3],inactive
same,Potency,[4],inactive
same,Potency,[5],inactive
COc1ccc2c(c1)C13CCCCC1C(C2)N(C)CC3 (configuration not stated),Potency,[1],inactive
same,Potency,[6],inactive
same,Potency,[2],inactive
same,Potency,[4],inactive
same,Potency,[5],inactive
CCN1C[C@@]2(COC)C3[C@@H](OC)C4[C@H]1C3([C@@H]1C[C@@]3(O)[C@H](OC(=O)c5ccccc5)[C@@H]1[C@]4(OC(C)=O)[C@@H](O)[C@@H]3OC)[C@H](OC)C[C@H]2O,Potency,[6],inactive
same,Potency,[2],inactive
same,Potency,[3],inactive
same,Potency,[4],inactive
Nc1ncnc2c1ncn2[C@@H]1O[C@H](COP(=O)(O)CP(=O)(O)OP(=O)(O)O)C(O)[C@H]1O (some centres not stated),Potency,[6],inactive
same,Potency,[2],inactive
same,Potency,[3],inactive
same,Potency,[4],inactive
same,Potency,[5],inactive
CCn1cnc2c(Nc3cccc(Cl)c3)nc(N[C@@H]3CCCC[C@@H]3N)nc21,Potency,[6],inactive
same,Potency,[5],inactive
CC(=O)c1c(O)c(C)c(O)c(Cc2c(O)c3c(c(C(=O)/C=C/c4ccccc4)c2O)OC(C)(C)C=C3)c1O,Potency,[6],10.6 µM (active)
same,Potency,[2],inactive
same,Potency,[4],3.48 µM (active)
same,Potency,[5],inactive
NC(=O)c1cc(N2CC2)c([N+](=O)[O-])cc1[N+](=O)[O-],Potency,[6],inactive
same,Potency,[2],inactive
same,Potency,[3],inactive
same,Potency,[4],inactive
CCn1cc(C(=O)O)c(=O)c2ccc(C)nc21,Potency,[6],inactive
same,Potency,[2],inactive
same,Potency,[3],inactive
same,Potency,[4],inactive
same,Potency,[5],inactive
same,Potency,[7],inactive
same,Potency,[8],inactive
same,Potency,[9],inactive
same,Potency,[10],inactive
same,Potency,[11],inactive
same,"activity change, positive = activation",[12]; at 42.5 µM (top of the series),4.67%
same,"activity change, positive = activation",[12]; at 92.4 µM (top of the series),4.5% and 0.305%
same,Potency,[13],inactive
same,Potency,[14],inactive
same,Potency,[15],inactive
CC1(C(=O)O)C2CCC(O2)C1(C)C(=O)O (configuration not stated),Potency,[2],inactive
same,Potency,[3],inactive
S=C(NC1CCCCC1)N1CCC(c2cnc[nH]2)CC1,Potency,[6],inactive
same,Potency,[2],inactive
same,Potency,[3],inactive
same,Potency,[4],inactive
O=[N+]([O-])c1ccc2nc(N3CCNCC3)ccc2c1,Potency,[6],inactive
same,Potency,[2],inactive
same,Potency,[3],inactive
same,Potency,[4],inactive
same,Potency,[5],inactive
CC(C)[C@H]1CN[C@H](C(=O)O)[C@H]1CC(=O)O,Potency,[6],inactive
same,Potency,[2],inactive
same,Potency,[3],inactive
same,Potency,[4],inactive
C[C@]12Cc3cn4c(nc3C=C1CCC1C2CC[C@@]2(C)[C@H]1CC[C@@]2(O)C#N)nc1ccccc14 (some centres not stated),Potency,[6],10.6 µM (active)
same,Potency,[2],inactive
same,Potency,[5],inactive
CCCCCCCCCCCCCC(=O)O[C@@H]1[C@@H](C)[C@@]2(O)[C@@H](C=C(CO)C[C@@]3(O)C(=O)C(C)=C[C@@H]23)C2C(C)(C)[C@@]21OC(C)=O (some centres not stated),Potency,[6],inactive
same,Potency,[2],8.72 nM (active)
same,Potency,[3],inactive
same,Potency,[5],6.71 nM (active)
CCCn1c(=O)c2[nH]c(C3CCCC3)nc2n(CCCOC(=O)c2ccc(S(=O)(=O)F)cc2)c1=O,Potency,[6],inactive
same,Potency,[2],inactive
same,Potency,[3],inactive
same,Potency,[4],inactive
same,Potency,[5],inactive
c1ccc2c(c1)[I+]c1ccccc1-2,Potency,[6],0.031 µM (active)
same,Potency,[2],inactive
same,Potency,[5],inactive
CC(C)NP(=O)(NC(C)C)OP(=O)(NC(C)C)NC(C)C,Potency,[6],inactive
same,Potency,[2],inactive
same,Potency,[3],inactive
same,Potency,[4],inactive
same,Potency,[5],inactive
CC(N)[C@H](O)c1ccc(O)c(O)c1 (some centres not stated),Potency,[6],inactive
same,Potency,[2],inactive
same,Potency,[3],inactive
same,Potency,[4],inactive
same,Potency,[5],inactive
CCCN1CCc2cccc3c2[C@H]1Cc1ccc(O)c(O)c1-3,Potency,[6],inactive
same,Potency,[2],inactive
same,Potency,[5],inactive
CCN(CC)c1ncnc2c1ncn2[C@@H]1O[C@H](COP(=O)(O)OP(=O)(O)C(Br)(Br)P(=O)(O)O)[C@@H](O)[C@H]1O,Potency,[6],inactive
same,Potency,[2],inactive
same,Potency,[3],inactive
same,Potency,[4],inactive
same,Potency,[5],inactive
O=[N+]([O-])c1cc(O)c(O)c([N+](=O)[O-])c1,Potency,[6],inactive
same,Potency,[2],inactive
same,Potency,[3],inactive
same,Potency,[4],inactive
same,Potency,[5],inactive
CN1CC[C@@]2(C)c3cc(OC(=O)Nc4ccccc4)ccc3N(C)[C@@H]12,Potency,[6],inactive
same,Potency,[3],inactive
C/C=C(/C)C(=O)O[C@H]1C(C)=C2[C@H]([C@@H]1OC(=O)CCCCCCC)[C@@](C)(OC(C)=O)C[C@H](OC(=O)CCC)[C@@]1(O)[C@H]2OC(=O)[C@@]1(C)O,Potency,[6],0.246 µM (active)
same,Potency,[2],inactive
same,Potency,[4],8.1 µM (active)
CC(Cc1ccc(OCC(=O)O)cc1)NCC(O)c1cccc(Cl)c1 (configuration not stated),Potency,[6],inactive
same,Potency,[2],inactive
same,Potency,[3],inactive
same,Potency,[4],inactive
same,Potency,[5],inactive

# — PubChem BioAssay (Tox21)
